In the supplement of paper PMC6411743:
± gives the standard deviation of the averaged measurements. The full data set covers some 6,200 targets. This sample favours those with the largest changes.

Compound: Nc1ncnc2c1ncn2[C@@H]1O[C@H](COP(=O)(O)OP(=O)(O)NP(=O)(O)O)[C@@H](O)[C@H]1O [adenylyl imidodiphosphate]
Experiment: NP40-soluble protein abundance relative to vehicle (solubility fold change) (ratio); higher = more soluble protein in presence of AMP-PNP
Outline: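 Jurkat crude lysate prepared with a Dounce homogeniser was treated at eight concentrations spanning 0.1 to 10 mM, 10 min at room temperature then 3 min at 37 °C. Solubilisation with 0.8% NP40 and benzonase and ultracentrifugation preceded TMT labelling of the supernatant for LC-MS/MS. Fold change against the detergent-processed vehicle was determined per replicate from vsn-normalised intensities, across three independent experiments.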

Chain of UniProt Q13243 (Q13243 whole entry): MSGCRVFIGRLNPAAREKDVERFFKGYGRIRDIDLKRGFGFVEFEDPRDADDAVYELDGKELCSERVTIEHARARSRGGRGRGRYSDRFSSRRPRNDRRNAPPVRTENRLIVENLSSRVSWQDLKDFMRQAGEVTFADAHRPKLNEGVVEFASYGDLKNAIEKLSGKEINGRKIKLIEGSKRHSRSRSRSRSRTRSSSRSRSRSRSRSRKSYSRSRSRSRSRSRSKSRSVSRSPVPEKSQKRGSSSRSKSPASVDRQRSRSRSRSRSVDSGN
Chain of UniProt Q08945 (Q08945 whole entry): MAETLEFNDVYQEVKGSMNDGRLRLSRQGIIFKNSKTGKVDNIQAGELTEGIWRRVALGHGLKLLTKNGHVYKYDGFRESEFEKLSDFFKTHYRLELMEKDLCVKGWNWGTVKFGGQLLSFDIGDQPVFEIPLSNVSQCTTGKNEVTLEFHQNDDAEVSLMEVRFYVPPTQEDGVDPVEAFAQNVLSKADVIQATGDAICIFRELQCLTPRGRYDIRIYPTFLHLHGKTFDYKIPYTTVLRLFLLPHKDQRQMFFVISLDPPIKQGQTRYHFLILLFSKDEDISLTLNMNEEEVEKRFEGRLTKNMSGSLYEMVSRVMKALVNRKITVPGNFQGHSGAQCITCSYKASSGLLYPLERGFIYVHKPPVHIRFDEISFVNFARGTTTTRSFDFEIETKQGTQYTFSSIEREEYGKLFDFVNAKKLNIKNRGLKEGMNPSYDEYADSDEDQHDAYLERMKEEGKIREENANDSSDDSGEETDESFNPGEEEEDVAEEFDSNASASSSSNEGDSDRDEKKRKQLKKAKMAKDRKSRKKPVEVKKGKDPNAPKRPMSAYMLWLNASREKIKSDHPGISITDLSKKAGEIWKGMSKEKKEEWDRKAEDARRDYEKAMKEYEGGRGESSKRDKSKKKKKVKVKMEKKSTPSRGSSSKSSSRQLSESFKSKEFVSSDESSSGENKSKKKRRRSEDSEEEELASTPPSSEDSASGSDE
Chain of UniProt P43155 (P43155 whole entry): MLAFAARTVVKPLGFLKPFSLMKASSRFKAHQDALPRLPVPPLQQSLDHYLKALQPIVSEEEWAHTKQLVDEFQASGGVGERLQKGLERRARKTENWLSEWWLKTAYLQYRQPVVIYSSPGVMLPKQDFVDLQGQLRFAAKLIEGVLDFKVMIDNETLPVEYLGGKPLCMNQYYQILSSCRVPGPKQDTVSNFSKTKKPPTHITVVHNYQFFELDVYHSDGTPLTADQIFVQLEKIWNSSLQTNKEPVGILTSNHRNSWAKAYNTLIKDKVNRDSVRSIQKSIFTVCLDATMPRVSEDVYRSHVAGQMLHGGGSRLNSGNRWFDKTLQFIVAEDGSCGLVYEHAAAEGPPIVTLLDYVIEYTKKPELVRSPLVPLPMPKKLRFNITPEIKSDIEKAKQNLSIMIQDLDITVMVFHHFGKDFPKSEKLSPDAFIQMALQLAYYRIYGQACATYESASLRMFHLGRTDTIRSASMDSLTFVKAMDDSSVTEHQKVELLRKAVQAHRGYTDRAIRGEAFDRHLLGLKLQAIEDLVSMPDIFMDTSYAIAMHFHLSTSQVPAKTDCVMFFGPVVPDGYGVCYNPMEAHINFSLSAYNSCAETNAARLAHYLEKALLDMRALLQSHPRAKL
Chain of UniProt P08559 (P08559 whole entry): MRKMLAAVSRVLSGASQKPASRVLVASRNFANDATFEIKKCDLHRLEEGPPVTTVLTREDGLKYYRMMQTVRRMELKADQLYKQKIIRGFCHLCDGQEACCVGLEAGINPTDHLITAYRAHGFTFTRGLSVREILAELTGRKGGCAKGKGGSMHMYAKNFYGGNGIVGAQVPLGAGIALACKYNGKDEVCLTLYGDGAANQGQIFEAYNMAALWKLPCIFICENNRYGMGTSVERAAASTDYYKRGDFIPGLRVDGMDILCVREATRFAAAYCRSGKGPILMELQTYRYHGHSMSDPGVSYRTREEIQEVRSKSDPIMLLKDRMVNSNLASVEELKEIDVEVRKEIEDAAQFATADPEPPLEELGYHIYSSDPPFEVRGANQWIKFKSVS
Chain of UniProt P22670 (P22670 whole entry): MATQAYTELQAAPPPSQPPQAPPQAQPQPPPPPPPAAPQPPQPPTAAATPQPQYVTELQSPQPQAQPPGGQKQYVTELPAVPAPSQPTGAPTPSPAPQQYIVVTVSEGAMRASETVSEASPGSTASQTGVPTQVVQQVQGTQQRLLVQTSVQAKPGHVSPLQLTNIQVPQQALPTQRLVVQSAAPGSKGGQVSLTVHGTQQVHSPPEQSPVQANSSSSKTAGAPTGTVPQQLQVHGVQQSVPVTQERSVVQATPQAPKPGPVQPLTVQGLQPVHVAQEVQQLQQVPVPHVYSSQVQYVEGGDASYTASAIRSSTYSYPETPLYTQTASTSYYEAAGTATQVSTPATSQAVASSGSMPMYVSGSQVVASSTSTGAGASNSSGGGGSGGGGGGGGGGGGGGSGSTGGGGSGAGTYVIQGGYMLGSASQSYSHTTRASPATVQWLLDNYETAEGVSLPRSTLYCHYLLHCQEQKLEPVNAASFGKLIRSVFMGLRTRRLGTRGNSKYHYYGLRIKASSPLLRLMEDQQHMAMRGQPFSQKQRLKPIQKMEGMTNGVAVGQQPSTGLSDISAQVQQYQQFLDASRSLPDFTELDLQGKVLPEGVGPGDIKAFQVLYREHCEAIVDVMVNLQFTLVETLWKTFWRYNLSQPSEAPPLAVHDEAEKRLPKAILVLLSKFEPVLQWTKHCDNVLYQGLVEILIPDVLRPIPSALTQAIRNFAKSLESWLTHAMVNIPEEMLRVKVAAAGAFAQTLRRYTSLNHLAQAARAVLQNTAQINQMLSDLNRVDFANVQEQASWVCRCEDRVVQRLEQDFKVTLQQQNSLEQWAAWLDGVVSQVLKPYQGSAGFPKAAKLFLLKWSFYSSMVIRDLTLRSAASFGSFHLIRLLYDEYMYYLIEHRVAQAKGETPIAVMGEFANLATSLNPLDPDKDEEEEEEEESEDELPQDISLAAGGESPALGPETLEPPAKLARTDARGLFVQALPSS
Chain of UniProt P54136 (P54136 whole entry): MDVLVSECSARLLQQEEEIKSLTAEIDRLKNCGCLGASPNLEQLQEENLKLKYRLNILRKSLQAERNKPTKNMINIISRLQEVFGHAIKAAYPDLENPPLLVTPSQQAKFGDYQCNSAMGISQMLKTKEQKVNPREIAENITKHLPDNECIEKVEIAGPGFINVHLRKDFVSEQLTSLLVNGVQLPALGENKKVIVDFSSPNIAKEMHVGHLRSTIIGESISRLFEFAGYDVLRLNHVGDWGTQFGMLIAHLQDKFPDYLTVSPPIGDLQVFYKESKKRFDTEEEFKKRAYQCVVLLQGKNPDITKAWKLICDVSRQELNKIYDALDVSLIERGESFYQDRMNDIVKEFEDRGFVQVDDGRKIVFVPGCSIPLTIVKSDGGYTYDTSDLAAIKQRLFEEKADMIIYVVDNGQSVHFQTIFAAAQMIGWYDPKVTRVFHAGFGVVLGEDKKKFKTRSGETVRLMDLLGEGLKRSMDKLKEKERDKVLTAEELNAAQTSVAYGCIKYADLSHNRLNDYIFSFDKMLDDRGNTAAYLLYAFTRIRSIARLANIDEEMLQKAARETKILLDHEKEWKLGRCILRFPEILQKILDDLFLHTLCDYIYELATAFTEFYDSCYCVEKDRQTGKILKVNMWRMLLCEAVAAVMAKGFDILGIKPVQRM
Chain of UniProt P12004 (P12004 whole entry): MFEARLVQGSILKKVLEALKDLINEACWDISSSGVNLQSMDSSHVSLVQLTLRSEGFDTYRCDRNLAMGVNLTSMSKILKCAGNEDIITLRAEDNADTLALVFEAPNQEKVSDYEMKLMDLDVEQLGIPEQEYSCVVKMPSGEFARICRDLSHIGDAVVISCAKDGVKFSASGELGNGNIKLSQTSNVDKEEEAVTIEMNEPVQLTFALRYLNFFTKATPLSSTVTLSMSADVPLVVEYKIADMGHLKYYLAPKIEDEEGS
Chain of UniProt P52756 (P52756 whole entry): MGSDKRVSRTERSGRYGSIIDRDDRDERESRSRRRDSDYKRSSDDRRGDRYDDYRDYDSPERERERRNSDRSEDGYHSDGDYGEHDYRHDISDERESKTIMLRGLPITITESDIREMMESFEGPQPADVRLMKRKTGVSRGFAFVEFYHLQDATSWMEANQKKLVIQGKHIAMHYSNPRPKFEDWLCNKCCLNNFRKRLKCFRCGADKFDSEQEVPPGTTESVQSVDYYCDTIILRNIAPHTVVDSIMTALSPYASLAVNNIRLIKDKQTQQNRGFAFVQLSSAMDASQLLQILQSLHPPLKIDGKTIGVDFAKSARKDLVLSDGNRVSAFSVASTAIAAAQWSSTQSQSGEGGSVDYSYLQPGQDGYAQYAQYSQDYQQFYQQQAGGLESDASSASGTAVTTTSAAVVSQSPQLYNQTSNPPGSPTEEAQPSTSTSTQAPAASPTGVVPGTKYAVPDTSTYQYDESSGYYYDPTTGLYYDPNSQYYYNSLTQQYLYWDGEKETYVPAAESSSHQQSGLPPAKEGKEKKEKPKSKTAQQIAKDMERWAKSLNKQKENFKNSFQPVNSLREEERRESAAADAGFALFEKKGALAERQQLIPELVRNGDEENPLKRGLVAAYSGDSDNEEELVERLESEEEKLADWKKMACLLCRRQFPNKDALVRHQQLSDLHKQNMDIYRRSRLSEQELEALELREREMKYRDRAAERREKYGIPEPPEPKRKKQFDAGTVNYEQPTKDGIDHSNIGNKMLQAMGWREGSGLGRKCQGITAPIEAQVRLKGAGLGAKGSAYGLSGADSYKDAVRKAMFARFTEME
Chain of UniProt P01112 (P01112 whole entry, looked up): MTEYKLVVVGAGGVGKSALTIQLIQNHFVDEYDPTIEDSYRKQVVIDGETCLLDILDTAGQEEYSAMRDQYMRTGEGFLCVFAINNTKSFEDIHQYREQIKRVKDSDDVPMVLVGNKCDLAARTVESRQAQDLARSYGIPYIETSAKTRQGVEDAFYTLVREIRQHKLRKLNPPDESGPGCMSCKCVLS

Target	NP40-soluble protein abundance (concentration: 1mM)	NP40-soluble protein abundance (concentration: 2mM)	NP40-soluble protein abundance (concentration: 4mM)	NP40-soluble protein abundance (concentration: 6mM)	NP40-soluble protein abundance (concentration: 8mM)	NP40-soluble protein abundance (concentration: 10mM)
UniProt P53384|P53384-2	0.979 ± 0.025	0.969 ± 0.057	1 ± 0.031	0.982 ± 0.022	0.97 ± 0.014	0.96 ± 0.063
UniProt P26038|V9GZ54	0.967 ± 0.13	1.06 ± 0.14	0.988 ± 0.13	0.916 ± 0.088	0.935 ± 0.012	0.936 ± 0.067
PSMC4 (UniProt P43686)	0.906 ± 0.041	0.921 ± 0.06	0.885 ± 0.08	0.871 ± 0.079	0.866 ± 0.082	0.859 ± 0.1
CAPZA2 (UniProt P47755)	1.01 ± 0.013	0.966 ± 0.02	0.9851 ± 0.0046	0.9821 ± 0.0042	1.004 ± 0.0091	0.986 ± 0.017
ACTR1B (UniProt P42025)	1 ± 0.062	0.927 ± 0.12	0.983 ± 0.071	0.986 ± 0.029	0.965 ± 0.063	0.961 ± 0.091
UniProt Q01082|Q01082-3	1.05 ± 0.028	1.08 ± 0.035	1.05 ± 0.019	1.08 ± 0.06	1.05 ± 0.032	1.09 ± 0.056
RBM5 (UniProt P52756)	1.05 ± 0.026	1.072 ± 0.0062	1.09 ± 0.038	1.06 ± 0.071	1.06 ± 0.061	1.1 ± 0.071
PRIM2 (UniProt P49643)	0.996 ± 0.022	0.954 ± 0.018	1 ± 0.013	1.02 ± 0.044	1.02 ± 0.027	1.02 ± 0.029
UniProt P08559|P08559-3|P08559-4|P08559-2	0.979 ± 0.13	0.94 ± 0.13	0.925 ± 0.13	0.923 ± 0.17	0.95 ± 0.12	0.965 ± 0.15
UniProt P09651-2|P09651	1.04 ± 0.11	1.09 ± 0.075	1.09 ± 0.11	1.14 ± 0.15	1.18 ± 0.15	1.25 ± 0.18
UniProt P01112	1.06 ± 0.026	1.04 ± 0.016	1.03 ± 0.021	1 ± 0.062	1.06 ± 0.021	1.01 ± 0.025
UniProt P62701	0.95 ± 0.063	0.87 ± 0.091	0.879 ± 0.11	0.873 ± 0.065	0.821 ± 0.071	0.851 ± 0.13
UniProt P49588|P49588-2	1.01 ± 0.013	0.976 ± 0.05	0.967 ± 0.041	0.979 ± 0.013	0.954 ± 0.03	0.952 ± 0.05
PYGB (UniProt P11216)	1.06 ± 0.1	1.09 ± 0.15	1.35 ± 0.14	1.43 ± 0.17	1.54 ± 0.24	1.47 ± 0.24
SUB1 (UniProt P53999)	0.923 ± 0.049	1 ± 0.19	0.916 ± 0.088	1 ± 0.089	0.997 ± 0.043	1.02 ± 0.11
USP4 (UniProt Q13107)	1 ± 0.018	0.967 ± 0.044	1 ± 0.046	0.97 ± 0.042	0.975 ± 0.039	0.942 ± 0.038
UniProt P11388|P11388-2|P11388-3|P11388-4	1.66 ± 0.082	1.72 ± 0.05	1.82 ± 0.16	1.98 ± 0.14	2.04 ± 0.24	2.13 ± 0.27
FARS2 (UniProt O95363)	0.9733 ± 0.0048	0.856 ± 0.13	0.943 ± 0.01	0.9111 ± 0.0032	0.919 ± 0.033	0.876 ± 0.029
RFX1 (UniProt P22670)	1.04 ± 0.016	1.03 ± 0.015	1.03 ± 0.03	1 ± 0.033	1.01 ± 0.025	0.995 ± 0.02
CCNA2 (UniProt P20248)	1.03 ± 0.042	1.07 ± 0.057	1.01 ± 0.033	1.01 ± 0.028	0.975 ± 0.014	1.04 ± 0.071
CDK6 (UniProt Q00534)	0.987 ± 0.029	0.951 ± 0.022	0.959 ± 0.03	0.967 ± 0.012	0.945 ± 0.033	0.91 ± 0.029
UniProt P54136|P54136-2	0.957 ± 0.051	0.888 ± 0.14	0.92 ± 0.1	0.92 ± 0.097	0.945 ± 0.13	0.894 ± 0.16
UniProt P43155|P43155-2|P43155-3	0.974 ± 0.057	0.965 ± 0.011	1 ± 0.032	1.01 ± 0.086	1.01 ± 0.061	1.01 ± 0.077
PCNA (UniProt P12004)	1.008 ± 0.0098	0.998 ± 0.012	0.957 ± 0.012	0.973 ± 0.015	0.951 ± 0.018	0.935 ± 0.024
SSR4 (UniProt P51571)	0.998 ± 0.014	0.961 ± 0.064	0.988 ± 0.019	0.977 ± 0.027	0.998 ± 0.011	0.981 ± 0.037
NUP155 (UniProt O75694)	0.983 ± 0.046	0.919 ± 0.062	1 ± 0.025	0.98 ± 0.039	1.01 ± 0.035	1 ± 0.023
UniProt O75367|O75367-2|O75367-3	1.01 ± 0.066	1 ± 0.055	1.05 ± 0.075	1.15 ± 0.034	1.26 ± 0.092	1.44 ± 0.049
SSRP1 (UniProt Q08945)	1.05 ± 0.053	1.07 ± 0.03	1.13 ± 0.045	1.35 ± 0.055	1.47 ± 0.058	1.73 ± 0.1
UniProt P48047	0.907 ± 0.042	0.912 ± 0.041	0.896 ± 0.051	0.96 ± 0.087	0.974 ± 0.045	0.938 ± 0.1
UniProt Q13243	1.1 ± 0.056	1.2 ± 0.091	1.17 ± 0.07	1.19 ± 0.013	1.208 ± 0.0093	1.36 ± 0.12
